Measurements from the supplement of paper PMC3545927.
Some of the results follow. The true hit rate is not given.

Target: furin, P09958
Assay: furin cleavage Z-score vs untreated control; higher = more cleavage, active = 3.5 or more, inactive = 1 or less, 8 variable residues between constant flanks
Method in brief: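 Furin-free reactions served as the baseline for the cleavage Z-score, which is the log read count lowess-adjusted and scaled by median absolute deviation. Counts came from released DNA, adapter-tagged by PCR and sequenced. Purified furin had cut 8-mer peptides fused to a cDNA oligonucleotide on magnetic beads during 7.5, 15 or 30 min at 1:10 enzyme:substrate.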
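Note: purified furin at 1:10 enzyme:substrate in 50 mM HEPES pH 7.5.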

furin, P09958, sequence (P09958 whole entry): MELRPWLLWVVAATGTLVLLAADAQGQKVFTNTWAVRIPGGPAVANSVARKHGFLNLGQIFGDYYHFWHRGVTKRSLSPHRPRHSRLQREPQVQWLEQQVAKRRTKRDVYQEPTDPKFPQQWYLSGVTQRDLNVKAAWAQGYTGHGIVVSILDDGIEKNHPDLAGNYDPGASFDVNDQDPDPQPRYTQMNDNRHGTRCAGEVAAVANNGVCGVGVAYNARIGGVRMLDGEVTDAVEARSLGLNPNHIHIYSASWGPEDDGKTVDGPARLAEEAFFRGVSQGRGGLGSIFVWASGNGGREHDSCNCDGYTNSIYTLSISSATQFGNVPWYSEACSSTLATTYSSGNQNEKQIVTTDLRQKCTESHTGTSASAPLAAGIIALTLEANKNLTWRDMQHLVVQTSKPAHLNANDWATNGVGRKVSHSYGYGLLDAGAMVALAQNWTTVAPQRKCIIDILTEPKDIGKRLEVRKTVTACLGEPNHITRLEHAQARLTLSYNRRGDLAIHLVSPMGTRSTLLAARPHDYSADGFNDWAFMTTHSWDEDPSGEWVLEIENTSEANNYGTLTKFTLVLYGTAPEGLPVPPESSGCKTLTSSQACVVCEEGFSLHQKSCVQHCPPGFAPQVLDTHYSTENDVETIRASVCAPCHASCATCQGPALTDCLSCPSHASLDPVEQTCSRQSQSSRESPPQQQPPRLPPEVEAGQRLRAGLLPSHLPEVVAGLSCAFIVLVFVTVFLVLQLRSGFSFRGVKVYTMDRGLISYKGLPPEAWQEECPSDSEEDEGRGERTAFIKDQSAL

Sequence | furin cleavage Z-score (7.5 min) | furin cleavage Z-score (15 min) | furin cleavage Z-score (30 min)
CARAAVCTRGAGNASASA [HC751] | 0.0348 (inactive) | -0.103 (inactive) | -0.127 (inactive)
CAISWCLWWLAGNASASA [HC580] | -1.57 (inactive) | -0.298 (inactive) | -1.76 (inactive)
CARRIRPTHPAGNASASA [FS-3048] | -1.48 (inactive) | -0.376 (inactive) | -2.07 (inactive)
CAPCTTPCSGAGNASASA [HC1959] | -0.283 (inactive) | -0.0949 (inactive) | 0.269 (inactive)
CARHPRSPPRAGNASASA [FS-2679] | 2.12 | 2.59 | 4.01 (active)
CARFRRQDIRAGNASASA [FS-2664] | 2.04 | 2.56 | 4.18 (active)
CAREERSWFRAGNASASA [FS-2910] | 1.59 | -0.354 (inactive) | -1.01 (inactive)
CARFRRQQWKAGNASASA [FS-2416] | -0.28 (inactive) | -0.542 (inactive) | -0.363 (inactive)
CASPPVPPPRAGNASASA [HC1321] | 0.641 (inactive) | 2.74 | 1.49
CARTRRQDIRAGNASASA [FS-2836] | 3.19 | 3.96 (active) | 4.46 (active)
CARFRRLWPCAGNASASA [FS-1705] | -0.433 (inactive) | -0.574 (inactive) | 0.464 (inactive)
CATVTESDIRAGNASASA [HC1484] | -1.23 (inactive) | -2.19 (inactive) | -1.8 (inactive)
CADQMEECSQAGNASASA [HC1822] | -1.95 (inactive) | 0.171 (inactive) | 0.415 (inactive)
CAVQCCSMSYAGNASASA [HC2022] | -0.966 (inactive) | 0.322 (inactive) | 0.723 (inactive)
CADLCGSVFLAGNASASA [HC300] | -2.25 (inactive) | -0.764 (inactive) | -0.906 (inactive)
CASDGSWSTVAGNASASA [HC1361] | 1.87 | 1.47 | 0.994 (inactive)
CARWKRGLDWAGNASASA [FS-3214] | 7.21 (active) | 8.26 (active) | 10.3 (active)
CARWKRPIDLAGNASASA [FS-3131] | -0.222 (inactive) | 0.7 (inactive) | 0.99 (inactive)
CARAKRQKDFAGNASASA [FS-2885] | 3.42 | 4.84 (active) | 4.86 (active)
CARWKRPAFTAGNASASA [FS-1806] | -0.259 (inactive) | 0.293 (inactive) | -0.665 (inactive)
CARWKRNLDFAGNASASA [FS-2199] | 6.47 (active) | 7.97 (active) | 10.7 (active)
